Screens deposited in PubChem BioAssay by several laboratories.
Most compounds without a hit are left out; they make up all but 4.5% or so of the library.
PrPC surface inh = inhibitors of human cell surface prion protein PrPC, primary screen, cell-based, TR-FRET; inhibition, % at 13.8 µM; 370,000 compounds, 0.43% hits; Major prion protein (Homo sapiens), P04156; TR-FRET read-out; AID 720596, 2013; in the data active means inhibition above about 24%
BJeLR viability = MLPCN primary cell-based screen for lethality selective to Ras in HRASV12 cells | inhibition, % (no concentration beside the values) | AID 1554, 2009 | BJeLR (HRASV12) viability, CellTiter-Glo ATP luminescence, 48 h | 300,000 compounds, 0.17% hits; in the data active means inhibition above about 50%
Mtb FBA inh = Mtb FBA enzyme inhibitors, primary screen, biochemical, fluorescence, strain H37Rv. Fructose-bisphosphate aldolase (Mycobacterium tuberculosis (strain ATCC 25618 / H37Rv)), …. purified M. tuberculosis FBA, fluorescence read-out. inhibition, % at 1 µM. 360,000 compounds, 2.3% hits. AID 588726, 2011; in the data active means inhibition above about 27%
Target sequence (P9WQA3 whole entry, looked up): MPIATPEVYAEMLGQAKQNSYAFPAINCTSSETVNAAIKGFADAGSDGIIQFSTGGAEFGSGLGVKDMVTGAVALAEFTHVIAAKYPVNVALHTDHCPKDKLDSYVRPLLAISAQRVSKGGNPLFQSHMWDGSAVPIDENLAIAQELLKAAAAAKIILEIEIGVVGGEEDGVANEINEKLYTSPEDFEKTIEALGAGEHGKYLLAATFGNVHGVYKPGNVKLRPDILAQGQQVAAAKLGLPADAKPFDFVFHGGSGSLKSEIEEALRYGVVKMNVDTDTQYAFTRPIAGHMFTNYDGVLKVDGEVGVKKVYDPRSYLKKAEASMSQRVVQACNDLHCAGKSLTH
PrP UTR inh = inhibition of PrP 5' UTR reporter expression; AID 488862, 2010; 340,000 compounds, 0.35% hits; inhibition, % (test concentration not listed); cell-based PrP 5' UTR mRNA reporter, plate reader; in the data active means inhibition above about 52%
GDH-TPI counter = GDH-TPI coupling enzyme inhibitors, primary screen, artefact control for M. tuberculosis FBA inhibitor project, biochemical, absorbance, full deck; GDH-TPI coupled enzyme counterscreen, NADH absorbance; 360,000 compounds, 1.2% hits; inhibition, % at 4.8 µM; in the data active means inhibition above about 30%
PfHsp40 rescue = rescue of yeast from PfHsp40 toxicity, primary screen, S. cerevisiae, ATP luminescence. growth rescue, % at 12.5 µM. S. cerevisiae expressing PfHsp40, growth rescue. AID 504582, 2011. 340,000 compounds, 0.68% hits; in the data active means growth rescue above about 28%, passing the limit was not always enough;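 further: yeast W303a lacking pdr1 and pdr3 grown in galactose medium; growth measured after three days at 30 °C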
Hits are given with their value; n = inactive; x = no result given; + = active, no number.

SMILES	PrPC surface inh	BJeLR viability	Mtb FBA inh	PrP UTR inh	GDH-TPI counter	PfHsp40 rescue
Cc1ccccc1Cn1cc(CN2[C@H](CC(C)C)COc3cc(Br)ccc3S2(=O)=O)nn1	n	x	x	x	x	x
COc1ccc(C2C=C(c3ccccc3)Nc3ncnn32)cc1 (stereo unspecified)	n	n	118	n	n	n
O=C(Nc1ccc(OC(F)(F)F)cc1)Nc1c(-c2ccc(F)cc2)nc2ncccn12	n	x	x	x	x	x
CC(C)(CC(=O)O)CC(=O)N1CCN(c2cc(C(F)(F)F)nc3ccccc23)CC1	x	n	n	n	n	n
Cc1ccc2c(c1)C1CS(=O)(=O)N(CCc3ccccc3)C(=O)N1C2 (stereo unspecified)	n	x	x	x	x	x
O=c1ccc(N=Nc2ccccc2)ccc1O	n	n	n	n	n	102
CCc1ccc(/C=C2/SC(N3CCOCC3)=NC2=O)cc1	n	n	n	n	47	n
Cc1cc(C)c(OCC(=O)Nc2nc(-c3ccccn3)cs2)c(C)c1	n	n	n	n	n	313
CCc1cc(N2CCOCC2)cc2c1[nH]c1ccccc12	n	x	96	n	n	n
Cc1ccc(S(=O)(=O)C(C#N)c2nc3ccccc3nc2N2CCCC2)cc1 (stereo unspecified)	n	n	128.1	n	n	n
COc1ccc(C#Cc2ccc3c(c2)[C@H]2[C@H](CCN2S(=O)(=O)c2ccccc2F)[C@H](CO)N3C)cc1	n	x	x	x	x	x
Brc1ccc(OCc2ccccc2)c(CNCc2ccncc2)c1	n	n	n	n	n	122
NCCSC1CC(=O)N(c2ccc(F)cc2)C1=O (stereo unspecified)	n	n	n	n	n	n
CCCn1c2ccccc2c2cc(C(=O)O)ccc21	n	n	n	n	n	325.3
Cc1cc(NCc2ccco2)nc2cc(O)ccc12	n	n	124	n	n	n
CN(C)c1ccc(/C=N/N2C(=S)SC(C)(C)C2N(O)C(=O)Nc2ccc([N+](=O)[O-])cc2)cc1 (stereo unspecified)	n	n	n	n	50.6	n
O=c1cnnc(N/N=C/c2ccc3c(c2)OCO3)[nH]1	n	n	n	n	44	n
Cc1cccc(C2CC(c3ccccc3)=NN2c2ccc(S(N)(=O)=O)cc2)c1 (stereo unspecified)	n	x	+	x	n	x
COc1ccc(Nc2nnc(-c3ccc(C)cc3)c3ccccc23)cc1C(=O)N1CCCCC1	n	n	n	n	n	n
CC(C)(C)C(O)C(Cc1ccccc1Cl)n1cncn1 (stereo unspecified)	n	n	n	n	n	276
O=C(COC(=O)c1cc(-c2cccc3ccccc23)nc2ccccc12)NC1CCS(=O)(=O)C1 (stereo unspecified)	n	n	n	n	n	n
Cn1cccc1-c1cc(C(=O)N/N=C/c2cc(Br)ccc2O)[nH]n1	n	n	n	n	n	125
CCOC(=O)C1CCCN(C2CC(=O)N(c3ccccc3)C2=O)C1 (stereo unspecified)	n	n	n	n	n	n
N#Cc1ccc(C(=O)Nc2cc(S(=O)(=O)N3CCOCC3)ccc2N2CCOCC2)cc1	n	x	n	x	n	x
COc1ccc(C(=O)NNC2=CC(=O)CC(C)(C)C2)cc1	n	n	n	n	n	n
SMILES	PrPC surface inh	BJeLR viability	Mtb FBA inh	PrP UTR inh	GDH-TPI counter	PfHsp40 rescue
COc1ccc2c(c1)sc(N)[n+]2Cc1cc(C)cc2cccnc12	n	52.4	n	n	n	n
NCCSC1CC(=O)N(c2ccc(Cl)c(Cl)c2)C1=O (stereo unspecified)	n	n	46.6	n	n	n
CCN1CCN(c2nc3ccccc3nc2C(C#N)S(=O)(=O)c2ccc(C)cc2)CC1 (stereo unspecified)	n	n	n	n	n	n
O=C(NCC1CCCO1)c1ccc(OC2CCN(C(=O)C3CC3)CC2)cc1 (stereo unspecified)	n	n	n	n	n	n
CC1=CN2C(=N)/C(=C/c3ccco3)C(=O)N=C2S1	n	n	n	n	33.2	n
O=C(/C(=C(\O)c1ccccc1)c1nc2ccccc2[nH]1)c1ccccc1	n	n	n	n	40	n
O=S1(=O)c2ccc(Br)cc2OC[C@@H](Cc2ccccc2)N1Cc1cn(Cc2ccc(C(F)(F)F)cc2)nn1	n	x	x	x	x	x
COc1ccccc1C(=O)N/C(=C/c1ccc(Br)cc1)C(=O)N1CCOCC1	n	x	n	x	n	x
CC(=O)Nc1ccc(/C=N\NC(=O)c2cccc(S(=O)(=O)N(C)C)c2)cc1	n	x	x	x	x	x
O=C(Nc1nnc(-c2cccs2)o1)c1cccc(Oc2ccccc2)c1	n	x	n	n	n	500.1
O=C(c1cc(-c2cccs2)nc2ccccc12)N1CCN(c2ccccc2)CC1	n	n	n	n	n	n
O=C(Nc1ccccc1)Nc1nc2ncccn2c1-c1ccc(F)cc1	n	x	x	x	x	x
O=C(NC1=C(Nc2ccc(Cl)cc2)C(=O)c2ccccc2C1=O)c1ccccc1	n	n	n	n	n	n
Cc1c(C(=O)Nc2ccc(S(=O)(=O)N3CCOCC3)cc2)cccc1[N+](=O)[O-]	n	n	+	n	n	n
COc1cccc(C(=O)Nc2ccc(-c3nnc(-c4ccco4)o3)cc2)c1	n	n	n	n	n	n
Clc1cccc(CNC2CCC23CCCCC3)c1 (stereo unspecified)	n	x	x	x	x	x
CCOC(=O)c1ccc(-c2c(-c3ccccc3OC)oc3ccccc23)cc1F	n	x	28	n	n	n
Cc1ccc2nc3c(cc(C(=O)NCC4CCCO4)c(=N)n3CCCOC(C)C)c(=O)n2c1 (stereo unspecified)	n	x	+	n	n	n
CCCNc1oc(-c2cccc3ccccc23)nc1C#N	n	n	148	n	n	n
CC(C)OC(=O)/C(=C/c1ccc2c(c1)c1ccccc1n2C)NC(=O)c1ccccc1	n	n	n	n	34	n
Oc1ccccc1C=NNC(=S)NC1CC2C=CC1C2 (stereo unspecified)	n	x	n	x	n	x
Cc1cc2c(cc1S(=O)(=O)N(C)Cc1ccccc1)OCC(=O)N2	n	n	n	n	n	n
CC1=C2NC(N)=[N+](Cc3ccc4c(c3)OCO4)CC2NOC1 (stereo unspecified)	n	x	x	x	x	x
COc1cccc(/C=C2\SC(=O)N(CCC(=O)N3CCC(C(=O)O)CC3)C2=O)c1	n	n	n	n	46.1	n
Cc1ccc(N2CCCn3c2cc(C)c(C#N)c3=O)cc1C	n	n	n	n	39	n
COc1ccccc1C1CCN(C(=O)c2ccc(Cl)cc2)CC1	n	n	n	n	n	199
CN1N=C(C(=O)N=c2sc3ccccc3n2C)CCC1=O	n	x	n	n	49.0	n
COc1c2ccoc2nc2c(OC)c(OCC(OC(C)=O)C(C)(C)O)ccc12 (stereo unspecified)	n	n	129.5	n	n	n
COC(=O)[C@H]1C[C@@]2(C)c3ccccc3N(S(=O)(=O)c3ccccc3)[C@H]2N1C(=O)CNC1CCCCC1	n	x	x	x	x	x
CN(C)Cc1c(C(=O)N/N=C/C=C/c2ccccc2)nnn1-c1nonc1N	n	n	n	n	34	n
